IMPase inh: qHTS Assay for Identifying the Cell-Membrane Permeable IMPase Inhibitors; Inositol monophosphatase 1 (Rattus norvegicus), P97697; CHO-M1 cells, IP1 accumulation, HTRF TR-FRET ratio; inhibition (IP1 accumulation), % at 46.1 µM; 120,000 tested, under 10 active; active = well fitted curve in the direction sought with a large enough effect in the signal ratio, not every such curve was filed as active; inconclusive = small, poorly fitted or top-dose-only effect, or a change in a side signal; inactive = no such curve, though single readings can be large or run the other way; the % refers to the signal ratio;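 also: cells stimulated with carbachol in lithium chloride buffer; higher means more IMPase inhibition seen as more IP1 and lower FRET ratio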
Target sequence (P97697 whole entry, looked up): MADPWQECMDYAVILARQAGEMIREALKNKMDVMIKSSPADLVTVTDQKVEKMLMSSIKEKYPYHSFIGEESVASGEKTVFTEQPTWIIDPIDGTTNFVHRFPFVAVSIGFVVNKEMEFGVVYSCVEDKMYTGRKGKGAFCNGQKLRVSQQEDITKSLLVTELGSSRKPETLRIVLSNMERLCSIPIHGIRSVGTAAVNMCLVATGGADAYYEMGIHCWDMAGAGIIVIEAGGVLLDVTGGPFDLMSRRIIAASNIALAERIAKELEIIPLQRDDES
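The IP-One HTRF competitive assay in carbachol-stimulated CHO-M1 cells quantifies cellular IP1. Compounds spanned up to 46 uM final, and activity is expressed as AC50 from concentration-response fits of the ratio and donor data.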
KinaseGlo FLuc: Counterscreen for Luciferase (Kinase-Glo TM) Inhibition; Luciferin 4-monooxygenase (Photuris pensylvanica), Q27757; Kinase-Glo luciferase, ATP luminescence, 8 min; Potency, µM (titrated, usually from 38.3 µM), hits mostly inhibitors; 0.28% of 200,000 active; AID 1379, 2008; active = well fitted inhibition curve with a large enough effect; inconclusive = small, poorly fitted or top-dose-only effect; also: nearly all actives have a fitted effect of over 60% in size
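Kinase-Glo luciferase light output from ATP and luciferin was measured with 10 uM ATP, within the enzyme's linear range. Buffer: 50 mM imidazole pH 7.2, 50 mM KCl, 7 mM MgCl2, 0.01% Tween 20, 0.05% BSA; luminescence read after 8 min at ambient temperature.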
PNC assembly inh: High Content Assay for Compounds that inhibit the Assembly of the Perinucleolar Compartment; PC3M PTB-GFP, PNC prevalence imaging, 16 h; active compounds read low; activity change (PNC), negative = inhibition, % at 10 µM; 3.1% of 140,000 active;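 active = readout at or below -70, meaning at least 70% loss of cells showing the perinucleolar compartment, a nuclear body marking cancer cells; inconclusive = readout between -30 and a set limit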
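Compounds are pinned in duplicate onto adhered PC3M cells stably expressing GFP-tagged PTB and incubated 16 h at 37 C. Cells are then fixed, nuclei stained with Hoechst, and PNC-positive cells counted.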
ALDH1A1 block: qHTS Assay for Inhibitors of Aldehyde Dehydrogenase 1 (ALDH1A1); Aldehyde dehydrogenase 1A1 (Homo sapiens), P00352; Purified ALDH1A1, NADH fluorescence, propionaldehyde substrate; Potency, µM (doses to about 75.3 µM), actives largely listed as inhibitors; 7.3% of 220,000 active
LMNA splice mod: qHTS Assay for Modulators of Lamin A Splicing; Potency, µM (series often up to 46.1 µM), most hits filed as inhibitors; HeLa LMNA splicing GFP/RFP minigene ratio, 48 h; 0.01% of 200,000 active; AID 1487, 2009; active = well fitted inhibition curve with a large enough effect in the signal ratio, with a control signal flat, not every such curve was filed as active; inconclusive = small, poorly fitted or top-dose-only effect, or effect the other way, or a change in a side signal; the % refers to the signal ratio
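S3 HeLa cells stably expressing lamin A-EGFP splicing minigene plus DsRed2, 600 cells/well, 48 h compound exposure at 37C. Laser-scanning cytometry; analysed as GFP (500-530 nm)/RFP (575-640 nm) total intensity ratio; 0.5% DMSO vehicle.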
HPGD inh: qHTS Assay for Inhibitors of HPGD (15-Hydroxyprostaglandin Dehydrogenase); Potency, µM, hits mostly inhibitors; 4.3% of 150,000 active; purified HPGD, NADH fluorescence kinetic, PGE2 substrate; AID 894, 2007; 15-hydroxyprostaglandin dehydrogenase [NAD(+)] (Homo sapiens), P15428
Target sequence (P15428 whole entry, looked up): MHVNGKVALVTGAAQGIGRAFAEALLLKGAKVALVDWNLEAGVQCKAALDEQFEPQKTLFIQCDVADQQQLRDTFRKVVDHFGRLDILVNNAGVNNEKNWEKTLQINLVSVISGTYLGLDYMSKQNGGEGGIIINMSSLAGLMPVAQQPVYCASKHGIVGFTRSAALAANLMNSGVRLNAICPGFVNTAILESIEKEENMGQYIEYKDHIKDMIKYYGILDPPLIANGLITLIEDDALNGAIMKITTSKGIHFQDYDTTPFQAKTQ
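NADH formation kinetics: reaction with 30 uM PGE2 and 1 mM NAD+ (final), 20 nM enzyme, Tris-HCl pH 8 with Tween 20, after 15 min compound preincubation at room temperature. Fluorescence change, last versus first of five reads.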
Hits are given with their value; - = inactive; ? = inconclusive; . = no result shown; ! = repeats disagree; [ ] = dose if it differs, or a comment. Most compounds without a hit are left out; they make up all but 10% or so of the library. Unless noted, calls follow the shape of the dose curve; as a rule, active = well fitted inhibition curve with a large enough effect (not every such curve was filed as active); inconclusive = small, poorly fitted or top-dose-only effect, or another doubt; inactive = no such curve, though single readings can be large or run the other way.

SMILES | IMPase inh | KinaseGlo FLuc | PNC assembly inh | ALDH1A1 block | LMNA splice mod | HPGD inh
C=CC(=O)OCC | . | . | . | - | . | -
Nc1ccccc1-c1ccccc1 | . | . | . | ? | . | -
Cc1ccc(-n2nc(C)c3c2OC(N)=C(C#N)C3c2cccs2)cc1 (stereo not drawn) | - | - | - | 13µM | - | -
COc1ccc(OP(=O)(Nc2ccccc2)Nc2ccccc2)cc1 | - | - | - | - | - | 14µM
CC(C)(O)[C@H]1[C@H]2OC(=O)[C@@H]1[C@]1(O)C[C@H]3O[C@]34C(=O)O[C@H]2[C@]14C (tested in a mixture with another compound) | - | . | . | . | . | .
Cc1cc(Cl)ccc1OCCCC(=O)NCc1cccs1 | . | - | - | - | - | 32µM
O=C1NC(=O)C(=C/C=C/c2coc3ccc(Br)cc3c2=O)C(=O)N1 | . | . | . | 3.2µM | - | .
O=C(Cc1ccccc1)N1CCN(Cc2ccccn2)CC1 | - | - | -84 | ? | - | -
CN1CC(C(=O)c2ccc(Cl)cc2)C(c2ccc(N(C)C)cc2)C1 (stereo not drawn) | . | - | . | 10µM | . | .
NC(=S)N/N=C/c1coc2ccccc2c1=O | - | - | - | 14µM | - | -
O=C(O)CCn1cc(C=C2C(=O)NC(=S)NC2=O)c(-c2cccc(Cl)c2)n1 | . | - | . | 3.5µM | . | .
COC(=O)C1=CO[C@@H](C)[C@@H]2CN3CC[C@]4(C(=O)Nc5c4ccc(OC)c5OC)[C@H]3C[C@H]12 | . | - | . | - | . | -
CCOC(=O)N(c1ccccc1)P1(=S)OCCO1 | - | - | - | ? | - | ?
CCNC(=O)[C@H]1O[C@@H](n2cnc3c(N)ncnc32)[C@H](O)[C@H]1O | . | - | . | - | ? | -
O=C(O)/C=C\c1ccc[c]([Sb])c1 | . | -[7.66 µM] | . | -[13.5 µM] | . | -
CCN(CC)C(=O)c1ccc2c(c1)C1C(Cl)C(Sc3ccccc3[N+](=O)[O-])CC1C(C(=O)O)N2 (stereo not drawn) | . | . | . | 25µM | . | .
c1ccoc1 | . | . | . | - | . | -
O=C1NC(=S)NC(=O)C1=Cc1cccc2cc3ccccc3cc12 | . | -[7.66 µM] | . | ? | . | -
c1ccc(CCN2CCC(N3CCN(c4ccccc4)CC3)CC2)cc1 | - | - | -100.0 | - | - | -
C=C1CC2C(CC[C@]3(C)C(=O)CCC23)[C@]2(C)C=CC(=O)C=C12 (stereo partly drawn) | . | - | . | 28.2µM | ? | -
COc1cccc(-c2nc(CS(=O)CC(=O)N3CCC4(CC3)OCCO4)c(C)o2)c1 (stereo not drawn) | - | - | - | 35µM | - | -
Cc1ccc(NC(=O)OC(C)CNC(=O)Oc2cccc(C)c2)cc1 (stereo not drawn) | . | - | . | 20µM | - | .
Cc1ccc(OP(=O)(Oc2ccc(C)cc2)Oc2ccc(C)cc2)cc1 | . | . | . | - | . | -
Cc1cccc(C)c1N | . | . | . | - | . | -
CC1CN=C(Nc2ccccc2)S1 (stereo not drawn) | - | - | - | - | - | 8.9µM
SMILES | IMPase inh | KinaseGlo FLuc | PNC assembly inh | ALDH1A1 block | LMNA splice mod | HPGD inh
OC(c1ccc(Cl)cc1)(c1ccc(Cl)cc1)C(Cl)(Cl)Cl | . | . | . | - | . | -
COc1cc(CCN)c(OC)c(OC)c1 | . | -[7.66 µM] | . | -[13.5 µM] | . | -
O=C1NC(=O)N(Cc2ccco2)C(=O)/C1=C/c1cccn1CCOc1ccccc1Cl | - | - | - | - | ? | 28µM
CC(C)(C)OOC(C)(C)C | . | . | . | - | . | -
Clc1ccc2c(c1)C(c1ccccc1Cl)=NCc1nnc(N3CCN(CCOc4ccccc4)CC3)n1-2 | . | - | - | 10µM | ? | -
OC1(c2ccc(F)cc2)CC2CCC(C1)N2Cc1nnnn1C1CCCCC1 (stereo not drawn) | - | - | - | 0.631µM | - | -
CC1CC(C)C(=O)[C@H](C(O)CC2CC(=O)NC(=O)C2)C1 (stereo partly drawn) | . | - | . | - | . | -
C[C@H]1O[C@@H](O[C@H]2[C@@H](O)C[C@H](O[C@H]3[C@@H](O)C[C@H](O[C@H]4CC[C@@]5(C)[C@H](CC[C@@H]6[C@@H]5CC[C@]5(C)[C@@H](C7=CC(=O)OC7)CC[C@]65O)C4)O[C@@H]3C)O[C@@H]2C)C[C@H](O)[C@@H]1O | . | - | -81.7 | - | ? | -
CC(=O)c1ccc(OC(=O)N(C)c2ccccc2)cc1 | . | - | . | - | . | .
CO[C@@H]1CC=C2CCN3CCC4=C(CC(=O)OC4)[C@]23C1 | - | . | . | . | . | .
Cn1c(=O)c2c(nc(N/N=C/c3c(O)n(-c4ccccc4)c(=S)[nH]c3=O)n2C)n(C)c1=O | - | - | - | 8.9µM | - | -
C[C@]12C=CC(=O)C=C1CC[C@@H]1[C@@H]2CC[C@@]2(C)[C@H]1CC[C@]2(C)O | . | - | . | - | ? | -
CCOP(=S)(OCC)SCn1c(=O)oc2cc(Cl)ccc21 | . | - | . | - | ? | ?
COc1ccc(C2=NCc3nnc(C)n3-c3ccc(Cl)cc32)cc1Cl | - | - | - | ? | ? | -
O=C(OCCCCN1C(=O)c2ccccc2C1=O)c1ccc(Br)o1 | - | - | - | ? | ? | 15.8µM
O=C(C[N+]12CCC(CC1)C(OC(=O)c1ccccc1)C2)c1ccc([N+](=O)[O-])cc1 (stereo not drawn) | . | . | . | - | . | .
CC(C)[C@]1(O)[C@@H](OC(=O)c2ccc[nH]2)[C@]2(O)[C@@]3(C)C[C@@]4(O)O[C@@]5([C@H](O)[C@@H](C)CC[C@]35O)[C@]2(O)[C@]41C | . | -[7.66 µM] | . | -[13.5 µM] | . | -
Cc1cc(C=C2C(=O)NC(=O)NC2=O)c(C)n1-c1ccc2c(c1)OCO2 | - | - | - | ? | - | -
O=C(c1ccc2c(c1)ncn2-c1ccc(F)cc1F)N1CCC2(CC1)OCCO2 | . | - | . | ? | . | .
C=CCN1C(=O)NC(=O)/C(=C/c2cccn2C)C1=O | - | - | - | - | - | -
Cc1ccccc1O | . | . | . | - | . | -
Cc1cc(CN(C)C)c(OC(=O)N(C)C)cc1C | - | . | -122 | - | - | .
CCCN(CC#CCOc1ccc(OC)cc1)CCC | - | - | - | 20µM | - | -
COc1ccc(O)c(C(C)(C)C)c1 | . | - | . | - | . | -
O=C(OCC(=O)c1ccc([N+](=O)[O-])cc1)/C(=C/c1ccc(Cl)cc1)NC(=O)c1ccccc1 | . | - | ? | 7.94µM | - | -
SMILES | IMPase inh | KinaseGlo FLuc | PNC assembly inh | ALDH1A1 block | LMNA splice mod | HPGD inh
Cc1ccc(C(=O)NC(=S)NNS(=O)(=O)c2ccc(C)cc2)cc1 | . | - | ? | - | - | 15.8µM
CC(C)N1CCN(Cc2ccccc2C(F)(F)F)CC1CCO (stereo not drawn) | . | - | . | - | - | .
CCCCN1C(=O)/C(=C/C=C/c2ccco2)C(=O)NC1=S | - | - | -88 | 16µM | - | 10µM
CCCN1CCC[C@H](c2cccc(C#N)c2)C1 | - | . | . | . | . | .
COC(C)(C)C | . | . | . | 18µM | . | -
CCCBr | . | . | . | - | . | -
COC1=CC(=O)O[C@@H](/C=C/c2ccc3c(c2)OCO3)C1 | . | . | . | 25µM | . | -
N#CC(c1ccc(O)cc1)N1CCCCC1 (stereo not drawn) | - | - | - | 4.5µM | - | -
Cc1ccc(-c2nn(C)c(=O)c3ccccc23)cc1CNC(=O)/C=C/c1ccccc1 | - | - | ? | 22.4µM | ? | ?
Cc1ccc(-n2c(O)c(/C=C3/C(c4ccccc4)=Nc4ccccc43)c(=O)[nH]c2=O)cc1 | - | . | - | 25µM | ? | .
